Laboratory results: PubChem BioAssay (NCI)
About 83,000 compounds went through this panel and 20% of them were active in at least one assay; those are over-represented in the sample as a whole.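 96-well plates, one dose, 48 hours. Percent growth reported; active if below 10.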 Active and inactive are the calls of the source.

Tests used:
Assay in all cases: NCI-60 one-dose screen, 48 h (100 = growth as untreated, 0 = no growth, -100 = all killed)
Details in all cases: 10 µM unless noted
DU-145 prostate = tested on: DU-145 prostate
K-562 leukemia = tested on: K-562 leukemia
MALME-3M melanoma = tested on: MALME-3M melanoma
MDA-MB-231 breast = tested on: MDA-MB-231 breast
RXF 393 renal = tested on: RXF 393 renal
SF-268 CNS = tested on: SF-268 CNS
SF-295 CNS = tested on: SF-295 CNS
SF-539 CNS = tested on: SF-539 CNS
UACC-257 melanoma = tested on: UACC-257 melanoma
HCT-15 colon = tested on: HCT-15 colon
HT29 colon = tested on: HT29 colon
SNB-75 CNS = tested on: SNB-75 CNS
SNB-19 CNS = tested on: SNB-19 CNS
U251 CNS = tested on: U251 CNS
PC-3 prostate = tested on: PC-3 prostate
SK-MEL-5 melanoma = tested on: SK-MEL-5 melanoma
UACC-62 melanoma = tested on: UACC-62 melanoma
LOX IMVI melanoma = tested on: LOX IMVI melanoma
SK-MEL-28 melanoma = tested on: SK-MEL-28 melanoma

Measured: growth

COc1cc(CCNc2cnc3cc(N)cc(N)c3n2)cc(OC)c1
inactive: DU-145 prostate 118% | K-562 leukemia 35.3% | MALME-3M melanoma 146% | MDA-MB-231 breast 96.7% | RXF 393 renal 114% | SF-268 CNS 109% | SF-295 CNS 116% | SF-539 CNS 123% | UACC-257 melanoma 111% | HCT-15 colon 104% | HT29 colon 100% | SNB-75 CNS 98.8% | SNB-19 CNS 111% | U251 CNS 104% | PC-3 prostate 118% | SK-MEL-5 melanoma 103% | UACC-62 melanoma 109% | LOX IMVI melanoma 108% | SK-MEL-28 melanoma 61%

CCCCCCCCCC[N+](C)(C)N
inactive: DU-145 prostate 111% | K-562 leukemia 71.6% | MALME-3M melanoma 95% | MDA-MB-231 breast 101% | RXF 393 renal 81.8% | SF-268 CNS 98.6% | SF-295 CNS 98.4% | SF-539 CNS 89.1% | UACC-257 melanoma 94.7% | HCT-15 colon 101% | HT29 colon 85.4% | SNB-75 CNS 78.9% | SNB-19 CNS 87.2% | U251 CNS 91.8% | PC-3 prostate 62.4% | SK-MEL-5 melanoma 96.7% | UACC-62 melanoma 106% | SK-MEL-28 melanoma 110%

Cc1ccc(C(=O)Nc2ccc(CN3CCN(C)CC3)c(C(F)(F)F)c2)cc1C#Cc1cnc(N)c2ccc(F)cc12
active: DU-145 prostate -91.7% | K-562 leukemia -78.2% | MALME-3M melanoma -88.4% | MDA-MB-231 breast -90.7% | RXF 393 renal -90.8% | SF-268 CNS -75.2% | SF-295 CNS -76.9% | SF-539 CNS -92.5% | UACC-257 melanoma -60.9% | HCT-15 colon -93.4% | HT29 colon -85% | SNB-75 CNS -70.4% | SNB-19 CNS -99.1% | U251 CNS -89.2% | PC-3 prostate -82.7% | SK-MEL-5 melanoma -96% | UACC-62 melanoma -83.9% | LOX IMVI melanoma -91.4% | SK-MEL-28 melanoma -96.2%

CCCCCCCCCC[N+](C)(C)C
inactive: DU-145 prostate 34% | K-562 leukemia 22.3% | MALME-3M melanoma 24.8% | MDA-MB-231 breast 14.3% | SF-268 CNS 13.2% | SF-295 CNS 36.1% | UACC-257 melanoma 66.3% | HCT-15 colon 39.3% | SNB-19 CNS 13.4% | UACC-62 melanoma 28.5% | SK-MEL-28 melanoma 51.8%
active: RXF 393 renal -42.3% | SF-539 CNS 1.4% | HT29 colon 8.24% | SNB-75 CNS -22.8% | U251 CNS -75.4% | PC-3 prostate -49% | SK-MEL-5 melanoma -13.6% | LOX IMVI melanoma -78.4%

COC(=O)/C(Br)=C/c1c[nH]c2ccc(Br)cc12
inactive: DU-145 prostate 104% | K-562 leukemia 74.7% | MALME-3M melanoma 95.2% | MDA-MB-231 breast 80.9% | RXF 393 renal 32.6% | SF-268 CNS 97.7% | SF-295 CNS 64% | SF-539 CNS 95% | UACC-257 melanoma 88% | HCT-15 colon 76.8% | HT29 colon 95.3% | SNB-75 CNS 90.1% | SNB-19 CNS 88.7% | U251 CNS 68.5% | PC-3 prostate 70.8% | SK-MEL-5 melanoma 85.1% | UACC-62 melanoma 68% | LOX IMVI melanoma 62% | SK-MEL-28 melanoma 105%

COc1ccc2nc3cc(Cl)ccc3c(NCCCNC(C)=O)c2c1
inactive: DU-145 prostate 29.4% | K-562 leukemia 23.9% | MALME-3M melanoma 40% | MDA-MB-231 breast 56.8% | RXF 393 renal 32.9% | SF-268 CNS 43% | SF-295 CNS 45.7% | SF-539 CNS 20.1% | UACC-257 melanoma 43.1% | HT29 colon 27% | SNB-75 CNS 68.9% | SNB-19 CNS 43.4% | U251 CNS 32.3% | PC-3 prostate 39.6% | SK-MEL-5 melanoma 23.5% | UACC-62 melanoma 42.6% | LOX IMVI melanoma 15.9% | SK-MEL-28 melanoma 38.8%

COc1ccc(-c2nc(SCC(C)C)nc(Nc3ccccc3)c2C#N)cc1
inactive: DU-145 prostate 100% | K-562 leukemia 82.1% | MALME-3M melanoma 96% | MDA-MB-231 breast 93.5% | RXF 393 renal 98.8% | SF-268 CNS 87.9% | SF-295 CNS 77.1% | SF-539 CNS 70.5% | UACC-257 melanoma 83.8% | HCT-15 colon 83.4% | HT29 colon 78.9% | SNB-75 CNS 89% | SNB-19 CNS 81.3% | U251 CNS 50.5% | PC-3 prostate 86.9% | SK-MEL-5 melanoma 96.7% | UACC-62 melanoma 88.1% | LOX IMVI melanoma 80.1% | SK-MEL-28 melanoma 112%

Cc1nn(-c2ccccc2)c(N)c1N=C1NC(=O)/C(=C/c2ccc(Cl)cc2)S1
inactive: DU-145 prostate 86.9% | K-562 leukemia 73.2% | MALME-3M melanoma 87.4% | MDA-MB-231 breast 105% | RXF 393 renal 109% | SF-268 CNS 83.7% | SF-295 CNS 86.5% | SF-539 CNS 81% | UACC-257 melanoma 105% | HCT-15 colon 80.6% | HT29 colon 106% | SNB-75 CNS 58.9% | SNB-19 CNS 83.6% | U251 CNS 79.1% | PC-3 prostate 76.8% | SK-MEL-5 melanoma 92.1% | UACC-62 melanoma 77.3% | LOX IMVI melanoma 89.7% | SK-MEL-28 melanoma 92.3%
